Reference: PubChem BioAssay (NCI)
The panel holds about 79,000 compounds, 15% with a hit somewhere; the sample as a whole holds those more often. Unmarked numbers belong to inactive results. Active and inactive are the calls of the source. Rule as the data show it: active = growth inhibition above about 70%; inactive = the rest. Where a SMILES comes first, the peptide text is derived from it. [ ]: non-standard residue; d: D form. The star is where a group is joined. ξ: configuration not given here. NMeF = CN[C@@H](Cc1ccccc1)C(=O)O; NMeV = CN[C@H](C(=O)O)C(C)C; ξNMeN = CNC(CC(N)=O)C(=O)O; NMeA = CN[C@@H](C)C(=O)O; ξNMeV = CNC(C(=O)O)C(C)C; Cbz = O=C(OCc1ccccc1)*; Boc = CC(C)(C)OC(=O)*; OSu = O=C1CCC(=O)N1O*; Bn = c1ccc(C*)cc1

Assays:
[1] = NCI Yeast Anticancer Drug Screen. Data for the rad50 strain (AID 155);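 also: 0% = growth of vehicle-only cultures of the same strain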; details: S. cerevisiae rad50 strain growth inhibition; at 50.0 µM; stronger effect = higher value
In short: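 Genetically altered yeast (DNA repair pathway); compound treatment; growth inhibition vs vehicle ctrl.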

[2] = NCI Yeast Anticancer Drug Screen. Data for the mec2-1 strain (AID 157); details: S. cerevisiae mec2-1 strain, at 50.0 µM, stronger effect = higher value
In short: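 Strain: mec2-1 (DNA repair/cell cycle alteration). Compound exposure, then growth measured; inhibition expressed relative to vehicle.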

[3] = NCI Yeast Anticancer Drug Screen. Data for the sgs1 mgt1 strain (AID 161);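 also: 0% = growth of cultures given vehicle only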; details: S. cerevisiae sgs1 mgt1 strain, at 50.0 µM, stronger effect = higher value
In short: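 Inhibition of yeast growth, normalised to vehicle-treated controls, is reported for a strain bearing genetic alterations in DNA damage repair.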

[4] = NCI Yeast Anticancer Drug Screen. Data for the cln2 rad14 strain (AID 165);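 also: 0% = growth equal to vehicle treated cultures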; details: S. cerevisiae cln2 rad14 strain, at 50.0 µM, stronger effect = higher value
In short: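 Compounds are applied to the cln2 rad14 yeast strain, and growth is then compared with that of vehicle-treated cultures to give inhibition.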

[5] = NCI Yeast Anticancer Drug Screen. Data for the bub3 strain (AID 167); details: S. cerevisiae bub3 mutant strain, at 50.0 µM, stronger effect = higher value
In short: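 Yeast carrying a defined mutation is treated with each compound, and growth is compared with that of vehicle-exposed cells to give inhibition.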

[6] = NCI Yeast Anticancer Drug Screen. Data for the mlh1 rad18 strain (AID 175); details: S. cerevisiae mlh1 rad18 strain growth inhibition; at 50.0 µM; stronger effect = higher value
In short: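 Read-out is yeast growth inhibition, calculated against vehicle-only controls. The compound was applied to a strain engineered with DNA damage repair alterations.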

SMILES	growth inhibition [1]	growth inhibition [2]	growth inhibition [3]	growth inhibition [4]	growth inhibition [5]	growth inhibition [6]
c1ccc2c(c1)NC(SSC1Nc3ccccc3S1)S2 (stereo not drawn)	-2.4%	-21.1%	-2.65%	-0.55%	-11.1%	1.65%
CCN(CC)/C(C=[N+]=[N-])=N\C(N)=N\S(=O)(=O)c1ccc(OC)cc1	-37.2%	-13.9%	-13.8%	-28%	4.05%	13.4%
N#CCCC(=O)O	17.6%	0.45%	11.7%	3.45%	2.5%	15.8%
CCc1ccccc1NC(=O)COc1ccc(Cl)cc1	5.7%	29.2%	18.8%	0.45%	34.2%	1.1%
CC(=O)Nc1cc(C(C)=O)ccc1C(C)=O	-5.8%	-6.2%	6%	2.35%	-0.5%	12.7%
COc1ccc(C=O)c(C)c1	-4.05%	-30.1%	4.15%	15.3%	-15.8%	-5.45%
COc1cc(C(=O)C[n+]2ccccc2)ccc1O	95.3% (active)	86.2% (active)	84.5% (active)	97.2% (active)	97.7% (active)	99.5% (active)
C=CCC[P+](c1ccccc1)(c1ccccc1)c1ccccc1	37.2%	34.1%	28.2%	-3.4%	9.1%	8.75%
Cc1cc(C)c(C#N)c(NN)n1	-5.35%	-2.8%	11.1%	12.2%	-0.5%	-1.05%
C#CCOCC12C=CC(O1)C1C(=O)OCC12 (stereo not drawn)	-9.45%	9.65%	-12.8%	18.9%	21%	41.9%
O=C(NNC(=O)c1cccc(Br)c1)c1ccccc1	4.05%	-37.6%	-0.1%	5.65%	-7.15%	-3.15%
O=C1CCN(Cc2ccco2)C(=O)N1	1%	-12.3%	10.9%	-41%	-5.7%	10.2%
CCOCCOC(=O)/C=C/c1ccccc1	17.6%	-9.6%	-4.35%	-46.8%	8.15%	-3.15%
CNC(=O)OCc1c(COC(=O)NC)c(-c2ccc(F)cc2)n2c1CCC2	23.8%	12.7%	-15.9%	18.7%	7.55%	52.6%
CC(C)(C)OC(=O)NC(Cc1ccc(OCc2ccccc2)cc1)C(=O)NC(CCCCNC(=O)OCc1ccccc1)C(=O)NC(CCCCNC(=O)OCc1ccccc1)C(=O)ON1C(=O)CCC1=O (stereo not drawn) (Boc-Tyr(Bn)-Lys(Cbz)-Lys(Cbz)-OSu; configuration not given here)	-1.85%	2.95%	6.6%	6.15%	8.6%	16.5%
CCCCOB(OCCCC)Oc1c(C(C)(C)C)cc(C)cc1C(C)(C)C	1.5%	-14.2%	-2.55%	15.5%	-10.2%	-3%
COc1cc(/C=C2/C(=O)N=C(NC(C)=O)N2C)ccc1OC(C)=O	-35.9%	-2.55%	-14.7%	6.35%	5.55%	-37.1%
CCOC(=O)/C(C#N)=C(\C)c1ccccc1	9.65%	-5.3%	1.2%	5.15%	-25.7%	-17.6%
CN1C[C@H]2[C@@H](C1=O)[C@H](c1ccc([N+](=O)[O-])cc1)ON2C	-50.5%	-72.5%	-39.7%	14.9%	1.2%	-33.8%

SMILES	growth inhibition [1]	growth inhibition [2]	growth inhibition [3]	growth inhibition [4]	growth inhibition [5]	growth inhibition [6]
O=S(=O)(O)c1cc(S(=O)(=O)O)c2c(Nc3ccnc4ccccc34)ccc(S(=O)(=O)O)c2c1	-8.25%	-1.3%	-19.2%	3.6%	-8.45%	13.8%
CCN(CC)CCNc1ccc2ncn3c4c(OC)ccc(OC)c4c(=O)c1c23	-21.1%	-22.2%	0.9%	22.6%	-47%	62.1%
Cc1ccc(C#N)c2c1CCC2	2.65%	-10.7%	3.05%	-50%	-13%	2.6%
COC(=O)[C@H](C)N(C)C(=O)C(CC(N)=O)N(C)C(=O)[C@H](Cc1ccccc1)N(C)C(=O)[C@@H]1CCCN1C(=O)[C@H](C(C)C)N(C)C(=O)C(C(C)C)N(C)C(=O)[C@@H](NC(=O)OC(C)(C)C)C(C)C (stereo partly drawn) (Boc-V[ξNMeV][NMeV]P[NMeF][ξNMeN][NMeA]-OMe)	-20.1%	-16.6%	-13.9%	8.9%	8.65%	-5.4%
O=C(O)C(Cc1ccsc1)C(=O)O	-10.1%	1.1%	-6.6%	-17%	-6.45%	12.4%
COC(=O)CCC(=O)Nc1cc(Cl)c(Cl)cc1Cl	-14.1%	8.15%	6.55%	1.15%	9.3%	-7.4%
CON(C)C(C#N)=C(C#N)C#N	9.75%	1.85%	21.1%	7.05%	8.1%	25.2%
CC1(C)OC2C(=O)C3COC(O3)C2O1 (stereo not drawn)	-10.7%	-0.25%	-25.1%	-36%	0%	5.8%
COc1ccc(-c2cc(-c3ccccc3)n[nH]2)cc1	24%	27.7%	43.8%	-13.9%	47.9%	33.4%
CCCOC(=O)c1ccc(C(C)C)cc1	1.1%	0.8%	-5.3%	3.7%	2.25%	-1%
CCOC(=O)C1=NN(c2ccccc2)C(=O)/C1=C\N1CC(=O)NC1=S	-19.4%	-14.2%	-31.5%	-10.2%	9.85%	-32.1%
COc1cc(C(=O)C(O)c2cc(OC)c(OC)c(OC)c2)cc(OC)c1OC (stereo not drawn)	18%	11.2%	11.1%	-13%	2.95%	28.3%
CC(C)(CCl)c1ccccc1	-10.6%	-3.1%	-6.3%	0.75%	4%	-0.55%
CCCCn1c2nc3ccccc3c-2nc2cc(OC)c(OC)cc21	26.1%	15.3%	14.6%	5.5%	12.2%	35.1%
CC1=Nn2c(nnc2-c2ccc(Cl)cc2)NC(C)(C)C1	25.2%	5.55%	7.65%	7.95%	39.1%	26.3%
CC(=O)OCC(=O)[C@@]1(O)CC[C@H]2[C@@H]3C[C@H](C)C4=CC(=O)C=C[C@]4(C)[C@@]3(Br)[C@@H](O)C[C@@]21C	30.9%	7.75%	38.3%	35.9%	1.35%	-9.1%
Nc1nnc(-c2ccc(Br)cc2)o1	3.05%	-16.9%	-14.2%	-5%	-25.9%	5%
CCOC(=O)C1=C(C)OC(C)(OC(C)=O)C1=O (stereo not drawn)	14.1%	-1.9%	2.8%	-25.9%	-6.9%	13.8%
O=Cc1ccc(OCCCOc2ccc([N+](=O)[O-])cc2)cc1	-5.1%	1.6%	11.3%	-12.1%	33.1%	42%
